Data from ChEMBL document CHEMBL3988442, “University of Dundee, Small-Polar-MMV Screening Library” (2021).
The whole screen tested about 48,000 compounds, of which about 13,000 (27%) showed an effect of 50% or more. The list shows a part of the results.

System: Wolbachia pipientis
Experiment: Anti-Wolbachia Cell-Based Screen
Format: functional
Set-up: scale not given: in the data most compounds retested in dose-response had high values
Details: 5 µM

| SMILES | Percent Effect |
| --- | --- |
| CN(CCOc1cccc(CNC(=O)C2CC2)c1)C1CCOCC1 | -18.9% |
| O=C(O)C(F)(F)F.c1cnn(Cc2nnc3n2CCCN(CC2CCOCC2)C3)c1 | -9.289% |
| O=C(N1CCCC1)N1CCOCC2(CCN(Cc3cccs3)C2)C1.O=C(O)C(F)(F)F (stereo not drawn) | 119.1% |
| Fc1ccccc1OC1CCN(CCn2cc3ccccc3n2)CC1 | 96.15% |
| CN(Cc1nnc(-c2ccco2)o1)CC1CCCN1c1cccnn1 (stereo not drawn) | 6.587% |
| Cn1cc(CNCC2(O)CCCCC2)c(-c2cccnc2)n1 | 2.797% |
| CC(C)CN1C(=O)C2(CCN(CC3CCOCC3)C2)c2ccccc21.O=C(O)C(F)(F)F (stereo not drawn) | 3.565% |
| Cn1cnc(S(=O)(=O)NCCCN2CCCCCC2=O)c1Cl | 103.8% |
| Cc1ccc(N2CCCN(C(=O)CCC3CCCO3)CC2)nn1 (stereo not drawn) | 87.48% |
| NC(=O)c1ccccc1Oc1cnc(C2CCCN2)cn1 (stereo not drawn) | 134.2% |
| CCc1nc(C2CCCN(C(=O)c3ccc4[nH]nnc4c3)C2)no1 (stereo not drawn) | 1.903% |
| Cc1noc(C)c1CN1CCN(C(C)c2nc(C3CC3)no2)CC1 (stereo not drawn) | 133.7% |
| CCc1ccc(CC(=O)N2CCN(c3nccn3C)CC2)cc1 | 102.2% |
| CC1COCCN1C(=O)c1cccc(OCc2cscn2)c1 (stereo not drawn) | -3.154% |
| CCCc1n[nH]c(C2CN(Cc3nnc(C4CC4)n3C)CCO2)n1 (stereo not drawn) | -1.998% |
| CCc1nnsc1C(=O)N1CCCN(Cc2ccccc2)CC1 | -10.59% |
| CC1CCCN1Cc1cccc(C(=O)Nc2ccc3[nH]c(=O)oc3c2)c1 (stereo not drawn) | 1.459% |
| Cc1nc(COC[C@@]23CCC[C@@H]2CN(CC2CCOCC2)C3)cs1.O=C(O)C(F)(F)F | 1.66% |
| COc1cccc(C(C(=O)O)N(C)Cc2ccc(C)o2)c1 (stereo not drawn) | 105.1% |
| CC(C)N1[C@H](Cn2cccn2)C[C@@H]2CN(Cc3ccoc3)CC[C@@H]21.O=C(O)C(F)(F)F.O=C(O)C(F)(F)F.O=C(O)C(F)(F)F | -17.46% |
| CC(C)(C)c1nnc(NCC(=O)N2CCc3sccc3C2)s1 | 0.7468% |
| COCC1CCCCN1C(=O)c1cc(-c2cccc(OC)c2)n[nH]1 (stereo not drawn) | -6.685% |
| COCCN1CCC(CNC(=O)C2(c3ccc(F)cc3)CCC2)CC1 | 107% |
| Cc1cc(C(=O)N2CCOC(c3ccc(Cl)c(Cl)c3)C2)[nH]n1 (stereo not drawn) | -12.35% |

| SMILES | Percent Effect |
| --- | --- |
| O=C(NCc1ccccc1Cn1ccnc1)N1CCOCC1 | -11.31% |
| CCOc1ncccc1NC(=O)N1CCc2ccccc2C1 | -0.7073% |
| Cc1cc(F)ccc1-n1cc(O)c(C(N)=O)n1 | 117.5% |
| CSc1cc2c(cc1NC(=O)N(C)Cc1cnn(C)c1)OCCO2 | -6.777% |
| O=C(COCC(F)(F)C(F)F)N1CCC(c2ncc[nH]2)CC1 | -1.399% |
| COCC(=O)Nc1ccccc1Sc1c(C)n[nH]c1C | -1.881% |
| Cc1ccnc(C2CCN(C(=O)c3cnn(C)c3)C2)n1 (stereo not drawn) | 83.36% |
| COC(=O)C(NC(=O)c1cc(C)ccc1C)c1cccnc1 (stereo not drawn) | -6.12% |
| O=C(Cn1cnnn1)NCC1(O)CCCc2ccccc21 (stereo not drawn) | -5.769% |
| CCN(Cc1ccoc1)c1ncc(S(N)(=O)=O)s1 | -17.75% |
| Cc1cnn(C2CN(Cc3nc(-c4ccccn4)no3)C2)c1 | 99.99% |
| Cc1nc2c(C(=O)N[C@H]3C[C@H]4CN(C)CCN4C3)cccc2[nH]1 | 8.866% |
| Fc1cccc2c1CCC2NCc1ccc(N2CCOCC2)cc1 (stereo not drawn) | 19.23% |
| CC(=O)NCCNCC1(O)CCCN(CCC2CCCCC2)C1=O (stereo not drawn) | -25.88% |
| CNS(=O)(=O)c1ccc(CNC(=O)Nc2cc(C)on2)s1 | -23.04% |
| COc1ccccc1C1(CNc2ncc(S(N)(=O)=O)s2)CC1 | -5.545% |
| CC(C)N(CC(=O)O)Cc1cccc(Br)c1.Cl | -4.939% |
| COC1CCN(C(=O)c2cc(-c3ccc(Cl)cc3)on2)CC1 | 1.194% |
| O=C(c1ccc2c(c1)OCCCO2)N1CCCCC1C1OCCO1 (stereo not drawn) | -8.172% |
| CCN(CC)S(=O)(=O)N1CCCC(c2nccn2Cc2ccncc2)C1 (stereo not drawn) | 6.265% |
| O=C(NC[C@H]1Cn2c(-c3ccccc3)cnc2CO1)C1CC1 | -24.2% |
| O=C(NCCCC(=O)N1Cc2ccccc2C1)NCc1cccnc1 | 2.963% |
| CCc1ccc(C(=O)NCCCC2(C3OCCO3)CCOCC2)cc1 | -33.3% |
| Cc1csc(N(C)C(=O)C2CC(=O)N(c3ccccc3F)C2)n1 (stereo not drawn) | 1.281% |

| SMILES | Percent Effect |
| --- | --- |
| Cc1cc(C)n(C2CCCN(C(=O)c3ccc(N(C)C)nc3)C2)n1 (stereo not drawn) | 99.92% |
| Cc1ocnc1C(=O)N1CCN(Cc2ccccc2)[C@@H]2CS(=O)(=O)C[C@@H]21 | -1.53% |
| C[S+]([O-])c1nncn1CC(=O)c1ccc(Cl)c(Cl)c1 (stereo not drawn) | 17.05% |
| Cn1nc(CNC(=O)C2CCCC2)cc1C1CC1 | -4.336% |
| Cc1nnc(C(C)N2CCN(Cc3noc(C(C)(C)C)n3)CC2)o1 (stereo not drawn) | 6.078% |
| CCN(Cc1noc(C2CC2)n1)C(=O)c1onc2ccccc12 | 98.35% |
| Cn1cc(C(=O)N2CCC(c3ncc[nH]3)CC2)cn1 | 106% |
| CCC1CN(Cc2c(O)ccc3oc4c(c23)CCCC4)CCO1 (stereo not drawn) | -8.053% |
| CN(C(=O)c1cnc(N2CCOCC2)nc1)C1Cc2ccccc2C1 | -2.733% |
| O=C(O)C(F)(F)F.O=C1COC2(CCN(c3ncccn3)CC2)CN1 | 1.956% |
| O=C(O)CC(O)(CC(=O)O)C(=O)O.c1ccc([C@@H]2CN(Cc3cccnc3)C[C@H]2c2cc[nH]n2)cc1 | 104% |
| COc1nccnc1N1CCC2(CC1)[C@H](O)C[C@@H]2OCCN(C)C | -0.5657% |
| CCOCC1CCN(C(=O)Nc2ccc(-c3csnn3)cc2)C1 (stereo not drawn) | -10.06% |
| Cc1ccc(C2CCCN2Cc2nc(-c3ccco3)no2)cc1 (stereo not drawn) | 6.26% |
| COc1ccc(OC)c(CNc2nnc(C(C)(C)C)o2)c1 | 112.6% |
| COc1ccc(CN(C)[C@@H]2CN(C(=O)c3cncs3)C[C@H]2O)cc1 | 107.9% |
| CCc1nc(C2CCCN(C(=O)c3ccncc3)C2)no1 (stereo not drawn) | 123.6% |
| Cc1nc(CN2C(=O)C[C@@H]3[C@@H]2CCN3C(=O)C2CCOCC2)cs1 | 6.269% |
| O=C1[C@H]2CC[C@H](CN(Cc3nnc(C4CC4)o3)C2)N1Cc1cscn1 | 105.2% |
| NC(=O)CN1CCN(S(=O)(=O)N2CCCC2c2ccco2)CC1 (stereo not drawn) | -1.711% |
| O=C(N[C@@H]1CN(c2ncccn2)C[C@@H]2CCCO[C@@H]21)c1cnccn1.O=C(O)C(F)(F)F | -32.47% |
| Cc1ccc(CN2Cc3ccnn3CC(C(=O)NCC3CC3)C2)o1.O=C(O)C(F)(F)F.O=C(O)C(F)(F)F (stereo not drawn) | 99% |
| COc1ccc(CN(C(=O)C(C)SC)c2cnn(C)c2)c(OC)c1 (stereo not drawn) | -2.56% |
| Cc1nc(C)n(CCCNC(=O)C(C)n2ccnc2C(C)C)n1 (stereo not drawn) | 3.373% |

| SMILES | Percent Effect |
| --- | --- |
| CCN(CC)C(=O)c1cc(C2(C)CCN(C(C)=O)CC2)nc(C)n1 | 112.9% |
| CCOCC1CN(C(=O)c2ccnnc2)Cc2cnn(C)c21 (stereo not drawn) | 100.5% |
| Cc1cc(NC(=O)c2ccc(N3CCOCC3)cc2)[nH]n1 | -12.35% |
| CC(C)(C)c1oc(C(N)=O)cc1CN1CCOC(C(F)(F)F)C1 (stereo not drawn) | -3.878% |
| CCn1cc2c(n1)CN(Cc1ccoc1)CC2COCC1CC1.O=C(O)C(F)(F)F (stereo not drawn) | -14.5% |
| O=C(CN1C(=O)c2ccccc2C1=O)N1CCOC2(CCOCC2)C1 | -3.799% |
| COc1ccccc1CC(=O)N1CCCC(n2nc(C)cc2C)C1 (stereo not drawn) | 7.114% |
| Cc1cc(C)n(C2CCCN(C(=O)c3c(C)noc3C)C2)n1 (stereo not drawn) | -7.23% |
| CC[C@@H](NC(C)=O)C(=O)NCc1cccnc1Oc1ccccc1OC | 5.567% |
| CCOCc1ncn2c1CN(S(=O)(=O)c1cccs1)CC2 | -7.388% |
| O=C(c1ccc[nH]1)N1CCc2ccc(S(=O)(=O)N3CCOCC3)cc2C1 | 99.23% |
| CSC(C)C(=O)NS(=O)(=O)CCc1ccccc1 (stereo not drawn) | -7.68% |
| CC(=O)Nc1ccc(CNC2CC(=O)N(Cc3cccc(F)c3)C2)cc1 (stereo not drawn) | -1.661% |
| CN(C)C1(CNc2ncc(Br)cn2)CCOCC1 | 25.75% |
| CCCSCC(=O)N1CCCC(CO)(CCC)C1 (stereo not drawn) | 120.7% |
| O=C(CCSc1ccccc1)NS(=O)(=O)c1ccc2c(c1)OCCO2 | 13.89% |
| Cn1cccc1C(=O)N1CCC(O)(CN2CCc3ccccc3C2)C1 (stereo not drawn) | 119.3% |
| Cc1ccc(NC(=O)c2ccc(CC3CC(=O)NC3=O)cc2)cc1O (stereo not drawn) | -14.91% |
| COc1ccc(-n2c(COC(C)C)n[nH]c2=O)cc1 | 8.862% |
| Cc1cnn(CC2CCCN2C(=O)c2nccc3ccccc23)c1 (stereo not drawn) | -8.549% |
| CCOC1COC2(CCN(S(=O)(=O)c3cccc(F)c3)CC2)C1 (stereo not drawn) | -12.88% |
